Each structure is given as a SMILES string. Unmarked numbers belong to inactive results.

The nature of this test: budding yeast growth modifiers under rapamycin – strain BY4716, OD600, 96 h, primary screen (AID 1091). Further: test concentration not given here. The conditions noted are these: S. cerevisiae BY4716 + rapamycin, higher = more signal, called active from +8 up or from −8 down.
For the molecule `CC(C)CN1CCc2nc(-c3ccccc3)c3c(c2C1)CO[C@@H](C)C3`, the z-score is -0.0674.

Regarding `COCC#Cc1ccc([C@@H]2N[C@H](C(=O)O)CC[C@H]2C)cc1`, the z-score was -1.34. `C[C@@H](c1ccccc1)N1C(=O)[C@H]2[C@H]3[C@H](O)[C@H](O)CC(=NOC[C@@H](O)COCc4ccco4)[C@H]3CC[C@H]2C1=O`: the z-score is -0.0348.

Turning to `CCOC(=O)[C@H](CC(C)C)NC(=O)CCC1CC(OC(=O)NCc2ccc3c(c2)OCO3)CC2(CCCC(COC(=O)NCCc3ccc(Cl)cc3)O2)O1` (stereo partly specified), the z-score is -1.81. With `C#CCCCON=C1C[C@@H](O)[C@@H](O)[C@@H]2[C@@H]3C(=O)N(C4CCCCC4)C(=O)[C@@H]3CC[C@@H]12`, the z-score is -1.07. As for `CC(C)=CCCC(C)=CCON=C1C[C@@H](O)[C@@H](O)[C@@H]2[C@@H]3C(=O)N(c4cccc(Oc5ccccc5)c4)C(=O)[C@@H]3CC[C@H]12`, the z-score is -0.407. For `COc1ccc(O[C@H]2C=C[C@@H](C#Cc3ccccc3)O[C@@H]2CO)cc1`, the z-score was -0.731.

In the case of `CCCNC(=O)OC[C@H]1O[C@H](CCON=C[C@@H](NS(=O)(=O)c2ccc(C)cc2)[C@H](C)C=CCC(=O)OC)C=C[C@@H]1Oc1ccc(OC)cc1`, the z-score is -0.148. Turning to `COC(=O)[C@H](C)NC(=O)CCC1CC(OC(=O)NCc2cccc3ccccc23)CC2(CCCC(COC(=O)NCCCN3CCCC3=O)O2)O1` (stereo partly specified), the z-score was 0.187. In the case of `COC(=O)[C@H](C)NC(=O)CCC1CC(OC(=O)NCCc2ccc(F)cc2)CC2(CCCC(COC(=O)NCC3CCCCC3)O2)O1` (stereo partly specified) it was 0.689; in that of `COC(=O)[C@H](C)NC(=O)CCC1CC(OC(=O)NCc2ccc3c(c2)OCO3)CC2(CCCC(COC(=O)NCCc3ccc(Cl)cc3)O2)O1` (stereo partly specified), -0.529. In the case of `COc1ccc(COC(=O)NN=C2C[C@@H](O)[C@@H](O)[C@@H]3[C@@H]4C(=O)N([C@@H](C)c5ccccc5)C(=O)[C@@H]4CC[C@@H]23)cc1` it was -0.206. In the case of `COc1ccc(O[C@H]2C=C[C@@H](c3ccccc3)O[C@@H]2COC(=O)CCC(C)=NOC[C@@H](O)COCc2ccco2)cc1` it was -0.244. On to `CCN1C(=O)[C@H]2[C@H]3[C@H](O)[C@H](O)CC(=NOCC(C)C)[C@H]3CC[C@H]2C1=O`, for which the z-score was 0.512.

Consider `CC(=O)OC[C@H]1O[C@H](C#CCC2CCCCC2)C=C[C@@H]1OC(C)=O`, for which the z-score was -0.525.

For the molecule `CCN1C(=O)[C@H]2[C@H]3[C@H](O)[C@H](O)CC(=NOC[C@@H](O)[C@H]4O[C@@H]5OC(C)(C)O[C@@H]5[C@H]4O)[C@@H]3CC[C@H]2C1=O`, the z-score was 0.33. For `C[C@@H]1CC[C@@H](C(=O)O)N[C@H]1c1cccc(N2CCOCC2)c1`, the z-score was -0.591. For `CCOC(=O)NN=C1C[C@@H](O)[C@@H](O)[C@@H]2[C@@H]3C(=O)N(c4ccc(F)cc4F)C(=O)[C@@H]3CC[C@H]12` the value was -0.155; for `CCC1=NOC(CCC2CC(OC(=O)NCc3cccc4c3OCO4)CC3(CCCC(COC(=O)NCCc4ccc(Cl)cc4)O3)O2)C1` (stereo unspecified), 0.407; for `CCOC(=O)CCN1C(=O)[C@H]2[C@H]3[C@H](O)[C@H](O)CC(=NO[C@@H]4O[C@H](CO)[C@@H](O)[C@H](O)[C@H]4O)[C@@H]3CC[C@H]2C1=O`, -0.933. Regarding `CCOC(=O)[C@H](CC(C)C)NC(=O)CCC1CC(OC(=O)NCc2ccc3c(c2)OCO3)CC2(CCCC(COC(=O)NCc3ccccc3)O2)O1` (stereo partly specified), the z-score was 0.0835. For `CC(C)C(=O)N[C@H]1CCCN1C(=O)C=Cc1ccccc1` the value was 1.02; for `COC(=O)[C@H](C)NC(=O)CCC1CC(OC(=O)NCc2cccc3ccccc23)CC2(CCCC(COC(=O)NCc3ccccc3)O2)O1` (stereo partly specified), -0.936. With `CCOC(=O)[C@H](CC(C)C)NC(=O)CCC1CC(OC(=O)NCCc2ccc(F)cc2)CC2(CCCC(COC(=O)NCc3cccc4ccccc34)O2)O1` (stereo partly specified), the z-score was 0.238. Consider `COC(=O)CC=C[C@@H](C)[C@@H](C=NOC(C)CN1CCCCc2nc(C)c(C)cc21)OC` (stereo partly specified), for which the z-score was -0.906. For `CCN1C(=O)[C@H]2[C@H]3[C@H](O)[C@H](O)CC(=NOC[C@@H](O)COCc4ccco4)[C@H]3CC[C@H]2C1=O` the value was -0.0439; for `COCCNC(=O)OCC1CCCC2(CC(OC(=O)NCc3cccc4ccccc34)CC(CCC(=O)N[C@@H](C)C(=O)OC)O2)O1` (stereo partly specified), 2.67; for `CC(=O)OC[C@H]1O[C@@H](ON=C(C)CCN2CCCCc3nc(C)c(C)cc32)[C@H](OC(C)=O)[C@@H](OC(C)=O)[C@@H]1OC(C)=O`, -0.175.

Regarding `O=C1C=C[C@@H](O)[C@@H]2[C@@H]3C(=O)N(c4cccc(Oc5ccccc5)c4)C(=O)[C@@H]3CC[C@@H]12`, the z-score was -0.0875. In the case of `CCOC(=O)[C@H](CC(C)C)NC(=O)CCC1CC(OC(=O)NCCc2ccc(F)cc2)CC2(CCCC(COC(=O)NCCOC)O2)O1` (stereo partly specified) it was 1.5; in that of `CCN1C(=O)[C@H]2[C@H]3[C@H](O)[C@H](O)CC(=NOC(C)CN4CCCc5nc(C)c(C)cc54)[C@@H]3CC[C@H]2C1=O` (stereo partly specified), 0.385; in that of `CC(C)=CCCC(C)=CCON=C1[C@H]2CCn3c(=O)n(-c4ccccc4)c(=O)n3[C@H]2[C@H](O)[C@@H]2O[C@H]12`, -0.784.

For `O=C1C=C[C@@H](O)[C@@H]2[C@@H]3C(=O)N(Cc4ccccc4)C(=O)[C@@H]3CC[C@@H]12`, the z-score is -0.795. Regarding `CCCCOC(OCCCC)C(O)CSc1ccc2ccccc2c1` (stereo unspecified), the z-score was 0.594. For `CC[C@@H](c1ccccc1)n1c(=O)n2n(c1=O)[C@H]1[C@H](O)[C@@H]3O[C@@H]3C(=NOCc3ccccc3)[C@H]1CC2` the value was 0.191; for `CC(CCN1CCCc2nc(C)c(C)cc21)=NOC[C@@H](C)[C@H](OCc1ccccc1)C(C)C`, -0.788.
